Test results taken from publication PMC11062922 (Nature Chemical Biology, 2023).
Like-named read-outs stand apart in the source and are kept apart here.

Experiments:
Design in all cases: species or system human, MV4-11 + K-562 + COLO205 + SK-N-BE2 + OVCAR-8
[1] = tested on: ADRBK1; settings: read-out: apparent Kd; compound concentrations: 100 nM and 1000 nM (sheet 'Samples'), CATDS: 0.13244009116627101; n = 1
[2] = tested on: ERBB3; settings: read-out: apparent Kd; compound concentrations: 100 nM and 1000 nM (sheet 'Samples'), CATDS: 0.13947545743424; n = 1
[3] = tested on: MAP2K1; settings: read-out: apparent Kd; compound concentrations: 100 nM and 1000 nM (sheet 'Samples'), CATDS: 0.50931897145829497; n = 1
[4] = tested on: MAP2K2; settings: read-out: apparent Kd, compound concentrations: 100 nM and 1000 nM (sheet 'Samples'), n = 1
[5] = tested on: NQO2; settings: read-out: apparent Kd; compound concentrations: 100 nM and 1000 nM (sheet 'Samples'), CATDS: 0.16308472458482501; n = 1
[6] = tested on: AKT2; settings: read-out: apparent Kd, n = 1
[7] = tested on: AKT3; settings: read-out: apparent Kd; compound concentrations: 100 nM and 1000 nM (sheet 'Samples'), CATDS: 0.150950387905983; n = 1
[8] = tested on: MYLK3; settings: read-out: apparent Kd; compound concentrations: 100 nM and 1000 nM (sheet 'Samples'), CATDS: 0.56668098220649099; n = 1
[9] = tested on: NQO1; settings: read-out: apparent Kd; compound concentrations: 100 nM and 1000 nM (sheet 'Samples'), CATDS: 0.17515611913919399; n = 1
[10] = tested on: RIOK2; settings: read-out: apparent Kd; compound concentrations: 100 nM and 1000 nM (sheet 'Samples'), CATDS: 0.13311346938063801; n = 1
[11] = tested on: CDK16; settings: read-out: apparent Kd; compound concentrations:100 nM and 1000 nM (sheet 'Samples'); n = 1
[12] = tested on: CDK17; settings: read-out: apparent Kd; compound concentrations:100 nM and 1000 nM (sheet 'Samples'); n = 1
[13] = tested on: CDKL5; settings: read-out: apparent Kd; compound concentrations:100 nM and 1000 nM (sheet 'Samples'); n = 1
[14] = tested on: T1, DJA1; settings: read-out: apparent Kd; compound concentrations:100 nM and 1000 nM (sheet 'Samples'); n = 1
T1 construct: gene DNAJA1

[15] = tested on: GSK3A; settings: read-out: apparent Kd; compound concentrations:100 nM and 1000 nM (sheet 'Samples'); n = 1
[16] = tested on: GSK3B; settings: read-out: apparent Kd; compound concentrations:100 nM and 1000 nM (sheet 'Samples'); n = 1
[17] = tested on: JAK2; settings: read-out: apparent Kd; compound concentrations:100 nM and 1000 nM (sheet 'Samples'); n = 1
[18] = tested on: MAPK14; settings: read-out: apparent Kd; compound concentrations:100 nM and 1000 nM (sheet 'Samples'); n = 1
[19] = tested on: PIK3CA; settings: read-out: apparent Kd; compound concentrations:100 nM and 1000 nM (sheet 'Samples'); n = 1
[20] = tested on: PIK3CD; settings: read-out: apparent Kd; compound concentrations:100 nM and 1000 nM (sheet 'Samples'); n = 1
[21] = tested on: RPS6KA6; settings: read-out: apparent Kd; compound concentrations:100 nM and 1000 nM (sheet 'Samples'); n = 1
[22] = tested on: AGK; settings: read-out: apparent Kd; compound concentrations:100 nM and 1000 nM (sheet 'Samples'); n = 1
[23] = tested on: EGFR; settings: read-out: apparent Kd; compound concentrations:100 nM and 1000 nM (sheet 'Samples'); n = 1
[24] = tested on: HSP90B1; settings: read-out: apparent Kd; compound concentrations:100 nM and 1000 nM (sheet 'Samples'); n = 1
[25] = tested on: MTHFD1; settings: read-out: apparent Kd; compound concentrations:100 nM and 1000 nM (sheet 'Samples'); n = 1
[26] = tested on: NNT; settings: read-out: apparent Kd; compound concentrations:100 nM and 1000 nM (sheet 'Samples'); n = 1

**Q.** Which results are given for `Cn1c(=O)c(F)c(Nc2ccc(I)cc2F)c2c(=O)n(OC[C@H](O)CO)cnc21` [TPKI-16]?
**A.** potency estimated from few doses [1]: 1780 nM; potency estimated from few doses [2]: 1370 nM; potency estimated from few doses [3]: 12.2 nM; potency estimated from few doses ([4]; CATDS: 0.45776902126379299): 15 nM; potency estimated from few doses [5]: 677 nM

**Q.** With `COc1cc2ncn(-c3cc(OCCc4ccccc4)c(C(N)=O)s3)c2cc1OC` [GSK204925A] as the molecule, how does the potency estimated from few doses ([6]; compound concentrations: 100 nM and 1000 nM (sheet 'Samples'), CATDS: 0.131386999232284) read?
**A.** 2300 nM

**Q.** And the potency estimated from few doses [7]?
**A.** 1570 nM

**Q.** And the potency estimated from few doses ([4]; CATDS: 0.14753696988114701)?
**A.** 1660 nM

**Q.** And the potency estimated from few doses [8]?
**A.** 137 nM

**Q.** And the potency estimated from few doses [9]?
**A.** 1100 nM

**Q.** What about the potency estimated from few doses [10] of the same molecule?
**A.** 2210 nM

**Q.** Which potency estimated from few doses ([6]; compound concentrations:100 nM and 1000 nM (sheet 'Samples')) does the source give for `CN1CCC(C(=O)Nc2n[nH]c3nnc(-c4ccccc4)cc23)CC1.Cl` [SB-678557-A] here?
**A.** 2390 nM

**Q.** And the potency estimated from few doses [11]?
**A.** 1070 nM

**Q.** And the potency estimated from few doses [12]?
**A.** 1910 nM

**Q.** And the potency estimated from few doses [13]?
**A.** 75.2 nM

**Q.** What about the potency estimated from few doses [14] of the same molecule?
**A.** 1840 nM

**Q.** And the potency estimated from few doses [15]?
**A.** 3.32 nM

**Q.** What about the potency estimated from few doses [16] of the same molecule?
**A.** 8.23 nM

**Q.** What about the potency estimated from few doses [17] of the same molecule?
**A.** 721 nM

**Q.** What about the potency estimated from few doses [18] of the same molecule?
**A.** 1690 nM

**Q.** And the potency estimated from few doses [19]?
**A.** 183 nM

**Q.** And the potency estimated from few doses [20]?
**A.** 173 nM

**Q.** And the potency estimated from few doses [21]?
**A.** 1150 nM

**Q.** How did the potency estimated from few doses [22] turn out when `CS(=O)(=O)CCNCc1ccc(-c2ccc3ncnc(Nc4ccc(OCc5ccccc5)c(Cl)c4)c3c2)o1.Cl` [GW574783B_PKIS1] was run?
**A.** 1950 nM

**Q.** What about the potency estimated from few doses [23] of the same molecule?
**A.** 156 nM

**Q.** What about the potency estimated from few doses [24] of the same molecule?
**A.** 1710 nM

**Q.** What about the potency estimated from few doses [25] of the same molecule?
**A.** 1950 nM

**Q.** What about the potency estimated from few doses [26] of the same molecule?
**A.** 1200 nM
